Compound activity (PubChem)
Hits are enriched below; roughly 2.4% of the tested compounds scored in any of these assays.
D2 ag-1 – Beta-Arrestin HTS for Positive Allosteric Modulators of the Human D2 Dopamine Receptor: Agonists. D(2) dopamine receptor (Homo sapiens), P14416. DiscoveRx PathHunter D2 beta-arrestin, luminescence, 90 min; 100% = 57 uM dopamine signal. activation, % (test concentration not listed). hit rate 0.084% among 360,000. AID 624465, 2012; in the data active means activation above about 40%
Target sequence (P14416 whole entry, looked up): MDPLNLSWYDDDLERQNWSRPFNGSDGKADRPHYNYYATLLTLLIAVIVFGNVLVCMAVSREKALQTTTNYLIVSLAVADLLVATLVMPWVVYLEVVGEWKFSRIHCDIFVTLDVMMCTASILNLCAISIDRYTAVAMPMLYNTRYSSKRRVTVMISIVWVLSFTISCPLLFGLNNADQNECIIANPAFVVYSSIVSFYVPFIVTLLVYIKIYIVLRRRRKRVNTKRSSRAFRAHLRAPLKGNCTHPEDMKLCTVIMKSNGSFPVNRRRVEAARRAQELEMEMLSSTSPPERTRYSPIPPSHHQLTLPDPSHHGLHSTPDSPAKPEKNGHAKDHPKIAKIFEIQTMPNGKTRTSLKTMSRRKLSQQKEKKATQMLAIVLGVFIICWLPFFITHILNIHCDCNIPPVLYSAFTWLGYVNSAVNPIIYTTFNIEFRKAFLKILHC
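DiscoveRx PathHunter D2 beta-arrestin cells (2,100/well) attached overnight, then compound-stimulated 90 min at 37 C in HBSS/10 mM HEPES/0.1% Tween-20 buffer; beta-galactosidase complementation read by luminescence after 1 h at ambient temperature. Dopamine 57 uM final (EC100) as control.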
D2 antag – HTS Assay for Allosteric Antagonists of the Human D2 Dopamine Receptor: Primary Screen for Antagonists. HEK293 TREx D2 cells, calcium flux, dopamine EC80. inhibition, % at 10 µM. hit rate 2% among 340,000. AID 485344, 2010; in the data active means inhibition above about 30%; inactive means below that, where a call was filed; further: 0% is about no effect
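HEK293 T-REx D2 cells, tet-induced, calcium dye no-wash. Cpd pintool add, 180 s kinetic, then EC80 DA, 180 s kinetic. Ca flux read.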
D2 PAM-1 – HTS Assay for Positive Allosteric Modulators of the Human D2 Dopamine Receptor: Primary Screen for Potentiators; D(2) dopamine receptor (Homo sapiens), P14416; HEK293 T-REx D2, calcium flux, EC20 dopamine potentiation; potentiation, % at 10 µM; hit rate 0.34% among 340,000; AID 485347, 2010;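 active means potentiation over 3 SD above the plate norm, cut at about 30% in these data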; further: 0% is about no effect
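Tetracycline-induced HEK293 T-REx cells force-coupled to calcium signalling expressed D2; compounds were pin-added after a 10 s baseline, read kinetically 180 s, then an EC20 dopamine challenge followed with a further 180 s calcium read.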
D2 ag-2 – HTS Assay for Allosteric Agonists of the Human D2 Dopamine Receptor: Primary Screen for Agonists; HEK293 T-REx D2 cells, calcium flux agonist mode; activation, % at 2 µM; hit rate 0.53% among 340,000; D(2) dopamine receptor (Homo sapiens), P14416;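 active means activation over 3 SD above normal in the single-dose calcium agonist read, cut at about 30% in these data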; further: 0% is about no effect
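Tetracycline-induced HEK293 T-REx cells with force-coupled D2 receptor, plated overnight at 30 C, loaded with no-wash calcium dye. After a 10 s baseline, compound was pin-added and calcium flux read kinetically for 180 s; calcium rises flagged agonists.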
D2 PAM-2 – Beta-Arrestin HTS for Positive Allosteric Modulators of the Human D2 Dopamine Receptor: Potentiators. D(2) dopamine receptor (Homo sapiens), P14416. DiscoveRx D2 beta-arrestin cells, luminescence, 90 min; 100% = 57 uM dopamine signal. potentiation, % (concentration not given with the values). AID 624464, 2012. hit rate 0.23% among 360,000; in the data active means potentiation above about 50%
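PathHunter D2 cells, attached overnight at 37 deg C, received compound in DMSO plus dopamine at EC20 (50 nM final) for 90 min at 37 deg C. Beta-arrestin recruitment was read as luminescence after 1 h with detection reagent at ambient temperature.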
* = called active by the depositor; ? = inconclusive; nt = no result shown.

SMILES	D2 ag-1	D2 antag	D2 PAM-1	D2 ag-2	D2 PAM-2
CCN(CC(=O)Nc1c(F)cccc1F)C(=O)/C=C/c1cn(Cc2ccccc2)nc1-c1cccnc1	1	32*	7	0	1
O=C(CN1C(=O)C(=O)c2ccccc21)c1ccccc1	-17	3	-4	-2	-5
OCCN(Cc1nc(-c2ccc3c(c2)OCO3)no1)Cc1cccs1	-5	39*	-15	1	-12
O=C(c1ccc2c3c(cccc13)CC2)C1CCCN(Cc2ccccn2)C1 (configuration not stated)	-2	37*	-18	0	-7
Cc1ccc(S(=O)(=O)Nc2ccc(Cl)cc2)cc1NC(=O)c1cc2c(s1)CCCC2	8	-9	7	1	72*
CC(=O)C1=C(c2ccccc2)N(C(C)=O)n2c(nnc2C2CCCCC2)S1	nt	nt	4	0	nt
CCc1nc(SCC(=O)Nc2cc(C)ccc2OC)c2c(C)c(C)sc2n1	1	44*	5	0	0
COc1cccc(C(=O)NC2CC3CCC(C2)N3Cc2ccccc2)c1 (configuration not stated)	0	96*	-14	1	-6
Cc1oc2c(CN3CCCC3)c(O)ccc2c(=O)c1-c1ccccc1	-3	2	10	0	-8
O=c1[nH]c(C2CCN(S(=O)(=O)c3ccccc3)CC2)nc2c1nnn2Cc1cccc(Cl)c1	1	32*	5	0	-1
Cc1nc(N2CCCC2)c2c(C(=O)Nc3cccc(Cl)c3C)c(C)oc2n1	nt	nt	2	0	nt
Cc1cc(C)c(S(=O)(=O)N/N=C/c2ccc3c(c2)OCO3)c(C)c1	3	74*	-21	9	-22
Cc1ccc(NC(=O)CSc2nc(-c3ccco3)nc3cc(=O)[nH]n23)cc1	nt	nt	-7	0	nt
Cc1cc2oc(=O)cc(CN3CCN(S(=O)(=O)c4ccc5c(c4)OCCO5)CC3)c2cc1C	-3	0	10	-1	-4
O=C(CSc1nc2ccccc2n1Cc1cccc(C(F)(F)F)c1)NCc1ccccc1	nt	nt	5	2	nt
CCOC(=O)c1ccc(NC(=O)c2oc3c(c2C)-c2nn(Cc4ccccc4Cl)cc2CC3)cc1	nt	nt	-4	0	nt
COc1cc(NC(=O)Cn2nnnc2-c2ccccc2F)cc(OC)c1OC	nt	nt	-1	-1	nt
O=C1C(=O)c2c(C(=O)c3ccccc3)coc2-c2ccccc21	?	14	1	0	71*
Cc1ccc(C(=O)NC2CC3CCCC(C2)N3Cc2ccccc2)cc1 (configuration not stated)	-1	4	-29	1	-34
C=CCn1c(SCC(=O)Nc2cc(C)on2)nc2sc(C)c(C)c2c1=O	2	nt	nt	nt	0
Cc1cccc(C(=O)Nc2cccc(C(=O)N/N=C/c3ccc4c(c3)OCO4)c2)c1	2	37*	0	-1	-5
COc1ccccc1NC(=O)C(C)OC(=O)CCNS(=O)(=O)c1ccc(C)c(C)c1 (configuration not stated)	-5	40*	-14	0	-28
CN(C1=NC(=O)C(CC(=O)Nc2ccc(Br)cc2)S1)c1ccc(O)cc1 (configuration not stated)	0	40*	-24	0	-24
COCCn1c(SCC(=O)Nc2ccccc2OC)nc2ccccc21	-5	35*	11	1	0
CN(C)S(=O)(=O)c1cccc(C(=O)NCCNC(=O)c2cccc(S(=O)(=O)N(C)C)c2)c1	-5	-5	17	-1	-8
SMILES	D2 ag-1	D2 antag	D2 PAM-1	D2 ag-2	D2 PAM-2
COc1ccc(N2CCN(CCCNC(=O)Cn3c(=O)c4cccn4c4cccnc43)CC2)cc1	1	-17	-23	8	-10
Cn1c2ccccc2c2c(C(=O)NCCCN3CCCC3=O)cn(C3CCCCC3)c(=O)c21	-4	10	32*	1	-38
C=CCn1c(CCNC(=O)c2cccs2)nnc1SCC(=O)Nc1cccc(C(C)=O)c1	-1	34*	7	0	-21
CC1CCN(CCc2nc3cc(NC(=O)COc4ccccc4)ccc3n2C)CC1	-3	59*	-21	0	-31
Cc1ccc(/C=N/NC(=O)C2CC(=O)N(c3ccccc3)C2)s1 (configuration not stated)	-4	-18	-8	-1	-22
CSCCC(N=C1NS(=O)(=O)c2ccccc21)C(=O)NCCc1ccccc1 (configuration not stated)	-1	42*	-22	1	-27
O=C(COc1ccc(Br)cc1)N1CCN(c2ccccc2)CC1	-1	23	-15	0	15
CCOc1cc(C(=O)O/N=C(\N)c2ccccn2)cc(OCC)c1OCC	?	1	12	1	72*
O=C(NN=C1CCCC1)c1ccn[nH]1	-2	42*	-1	0	8
CC(C)(C)C1CCC(OCC(O)CN2CCCC2)CC1 (configuration not stated)	-7	-8	12	-1	2
O=C(Cc1ccccc1)Nc1ccc2c(c1)C(=O)N(CC1CCCO1)C2=O (configuration not stated)	-2	3	9	1	1
CCC(C)(C)NC(=O)CN(C(=O)CCC(=O)Nc1nccs1)c1ccccc1C	-2	39*	-3	0	-11
CC(=O)[C@@]1(O)CC[C@H]2[C@@H]3CCC4=CC(=O)CC[C@]4(C)[C@H]3[C@@H](O)C[C@@]21C	-5	22	-8	-1	9
CCOC(=O)c1cccc(NC(=O)CCc2c(C)nn(-c3ccc(N4CCCCC4)nn3)c2C)c1	nt	nt	-2	1	nt
CCOc1ccc(CNC(=O)C2CCCN(S(=O)(=O)N3CCC(C)CC3)C2)cc1OC (configuration not stated)	0	nt	nt	nt	-3
O=C(C[n+]1ccccc1)N/N=C/c1ccccc1Cl	5	36*	-20	0	-1
CC(C)c1ccc(NC(=O)CN2CCN(c3ccccn3)CC2)cc1	14	0	-11	15	-9
NC(=O)c1cccc([N+](=O)[O-])c1	4	-11	10	0	-6
COc1ccccc1N1CCN(Cc2cccc(OC)c2OC)CC1	-2	71*	-14	-1	-45
Cc1ccc(NC(=O)c2nnn(CC(=O)Nc3ccc(C)c(Cl)c3)c2N)c(C)c1	nt	nt	7	nt	nt
